# Measured values taken from PubChem BioAssay AID1159580 (chemical genetic matrix, 2015).
# Screen size: about 5,500 compounds; about 2,000 (36%) were called active. Another 18% or so got no clear call; they are omitted. Some of the results follow. A number with no mark means an inactive call. No stated cut-off is given here; in the data, active means normalized growth mostly below about 0.91 (no sharp cut-off); inconclusive means no clear call, values can overlap the other calls; inactive means mostly above about 0.92.
# Assay: chemical genetic growth profiling, strain panel (AID 1159580);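 further: tested at 20 µM; growth read once vehicle control cultures reached saturation at 30 °C; 1 = growth at the plate median or of vehicle wells; lower values mean less growth of the strain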
# Conditions: growth OD
structure (smiles),measurement,setting,value
Cc1c(Cl)cccc1Nc1ccccc1C(=O)O,normalized growth,"S. cerevisiae deletion strains, locus YJR075W, strain HOC1, active compounds read low",0.852 (active)
same,normalized growth,"S. cerevisiae deletion strains, locus YKL009W, strain mrt4, active compounds read low",0.788 (active)
same,normalized growth,"S. cerevisiae deletion strains, locus YKL068W, active compounds read low",0.954
same,normalized growth,"S. cerevisiae deletion strains, locus YKL085W, strain MDH1 (second series), active compounds read low",0.922 (active)
same,normalized growth,"S. cerevisiae deletion strains, locus YKL085W, strain MDH1, active compounds read low",0.922 (active)
same,normalized growth,"S. cerevisiae deletion strains, locus YKL160W, strain elf1, active compounds read low",0.764 (active)
same,normalized growth,"S. cerevisiae deletion strains, locus YKL190W, strain CNB1, active compounds read low",0.863 (active)
same,normalized growth,"S. cerevisiae deletion strains, locus YKR001C, strain vps1, active compounds read low",0.52 (active)
same,normalized growth,"S. cerevisiae deletion strains, locus YKR026C, strain gcn3, active compounds read low",0.79 (active)
same,normalized growth,"S. cerevisiae deletion strains, locus YKR091W, strain srl3, active compounds read low",0.829 (active)
same,normalized growth,"S. cerevisiae deletion strains, locus YLL001W, strain dnm1, active compounds read low",0.814 (active)
same,normalized growth,"S. cerevisiae deletion strains, locus YLL026W, active compounds read low",0.831 (active)
same,normalized growth,"S. cerevisiae deletion strains, locus YLL041C, strain sdh2, active compounds read low",0.818 (active)
same,normalized growth,"S. cerevisiae deletion strains, locus YLR027C, strain aat2, active compounds read low",0.819 (active)
same,normalized growth,"S. cerevisiae deletion strains, locus YLR039C, strain RIC1, active compounds read low",0.537 (active)
same,normalized growth,"S. cerevisiae deletion strains, locus YLR058C, strain SHM2, active compounds read low",0.849 (active)
same,normalized growth,"S. cerevisiae deletion strains, locus YLR102C, strain apc9, active compounds read low",0.788 (active)
same,normalized growth,"S. cerevisiae deletion strains, locus YLR113W, strain HOG1, active compounds read low",0.566 (active)
same,normalized growth,"S. cerevisiae deletion strains, locus YLR221C, strain rsa3, active compounds read low",0.777 (active)
same,normalized growth,"S. cerevisiae deletion strains, locus YLR258W, strain gsy2, active compounds read low",0.831 (active)
same,normalized growth,"S. cerevisiae deletion strains, locus YLR262C, strain YPT6 (second series), active compounds read low",0.48 (active)
same,normalized growth,"S. cerevisiae deletion strains, locus YLR262C, strain YPT6, active compounds read low",0.491 (active)
same,normalized growth,"S. cerevisiae deletion strains, locus YLR268W, strain sec22, active compounds read low",0.724 (active)
same,normalized growth,"S. cerevisiae deletion strains, locus YLR320W, strain mms22, active compounds read low",0.59 (active)
same,normalized growth,"S. cerevisiae deletion strains, locus YLR330W, strain CHS5, active compounds read low",0.82 (active)
same,normalized growth,"S. cerevisiae deletion strains, locus YLR342W, strain FKS1 (second series), active compounds read low",0.671 (active)
same,normalized growth,"S. cerevisiae deletion strains, locus YLR342W, strain FKS1, active compounds read low",0.795 (active)
same,normalized growth,"S. cerevisiae deletion strains, locus YLR357W, strain rsc2, active compounds read low",0.93
same,normalized growth,"S. cerevisiae deletion strains, locus YLR370C, strain arc18, active compounds read low",0.808 (active)
same,normalized growth,"S. cerevisiae deletion strains, locus YLR371W, strain rom2, active compounds read low",0.838 (active)
same,normalized growth,"S. cerevisiae deletion strains, locus YLR384C, strain iki3, active compounds read low",0.832 (active)
same,normalized growth,"S. cerevisiae deletion strains, locus YLR418C, strain cdc73, active compounds read low",0.591 (active)
same,normalized growth,"S. cerevisiae deletion strains, locus YML016C, strain PPZ1, active compounds read low",0.857 (active)
same,normalized growth,"S. cerevisiae deletion strains, locus YML032C, strain rad52, active compounds read low",0.792 (active)
same,normalized growth,"S. cerevisiae deletion strains, locus YML120C, strain ndi1, active compounds read low",0.723 (active)
same,normalized growth,"S. cerevisiae deletion strains, locus YML124C, strain tub3, active compounds read low",0.787 (active)
same,normalized growth,"S. cerevisiae deletion strains, locus YMR058W, strain fet3, active compounds read low",0.79 (active)
same,normalized growth,"S. cerevisiae deletion strains, locus YMR078C, strain ctf18, active compounds read low",0.761 (active)
same,normalized growth,"S. cerevisiae deletion strains, locus YMR125W, strain sto1, active compounds read low",0.781 (active)
same,normalized growth,"S. cerevisiae deletion strains, locus YMR129W, active compounds read low",0.823 (active)
same,normalized growth,"S. cerevisiae deletion strains, locus YMR205C, strain PFK2, active compounds read low",0.673 (active)
same,normalized growth,"S. cerevisiae deletion strains, locus YMR223W, strain ubp8, active compounds read low",0.795 (active)
same,normalized growth,"S. cerevisiae deletion strains, locus YMR231W, strain pep5, active compounds read low",0.813 (active)
same,normalized growth,"S. cerevisiae deletion strains, locus YMR263W, strain SAP30, active compounds read low",0.824 (active)
same,normalized growth,"S. cerevisiae deletion strains, locus YMR307W, strain GAS1, active compounds read low",0.557 (active)
same,normalized growth,"S. cerevisiae deletion strains, locus YNL067W, strain RPL9B, active compounds read low",0.846 (active)
same,normalized growth,"S. cerevisiae deletion strains, locus YNL071W, strain lat1, active compounds read low",0.569 (active)
same,normalized growth,"S. cerevisiae deletion strains, locus YNL153C, strain GIM3, active compounds read low",0.849 (active)
same,normalized growth,"S. cerevisiae deletion strains, locus YNL183C, strain NPR1, active compounds read low",0.641 (active)
same,normalized growth,"S. cerevisiae deletion strains, locus YNL209W, strain ssb2, active compounds read low",0.869 (active)
same,normalized growth,"S. cerevisiae deletion strains, locus YNL233W, strain BNI4, active compounds read low",0.797 (active)
same,normalized growth,"S. cerevisiae deletion strains, locus YNL248C, strain rpa49, active compounds read low",0.886 (active)
same,normalized growth,"S. cerevisiae deletion strains, locus YNL250W, strain rad50, active compounds read low",0.941
same,normalized growth,"S. cerevisiae deletion strains, locus YNL271C, strain bni1, active compounds read low",0.919 (active)
same,normalized growth,"S. cerevisiae deletion strains, locus YNL298W, strain CLA4, active compounds read low",0.842 (active)
same,normalized growth,"S. cerevisiae deletion strains, locus YNL307C, strain MCK1, active compounds read low",0.437 (active)
same,normalized growth,"S. cerevisiae deletion strains, locus YNL322C, strain KRE1 (second series), active compounds read low",0.856 (active)
same,normalized growth,"S. cerevisiae deletion strains, locus YNL322C, strain KRE1, active compounds read low",0.876 (active)
same,normalized growth,"S. cerevisiae deletion strains, locus YNR049C, strain mso1, active compounds read low",0.822 (active)
same,normalized growth,"S. cerevisiae deletion strains, locus YNR052C, strain pop2, active compounds read low",0.821 (active)
same,normalized growth,"S. cerevisiae deletion strains, locus YOL006C, strain TOP1, active compounds read low",0.656
same,normalized growth,"S. cerevisiae deletion strains, locus YOL012C, strain htz1",0.632
same,normalized growth,"S. cerevisiae deletion strains, locus YOL147C, strain pex11, active compounds read low",0.765 (active)
same,normalized growth,"S. cerevisiae deletion strains, locus YOR001W, strain rrp6, active compounds read low",0.8 (active)
same,normalized growth,"S. cerevisiae deletion strains, locus YOR061W, strain CKA2, active compounds read low",0.852 (active)
same,normalized growth,"S. cerevisiae deletion strains, locus YOR069W, strain VPS5, active compounds read low",0.864 (active)
same,normalized growth,"S. cerevisiae deletion strains, locus YOR070C, strain gyp1, active compounds read low",0.802 (active)
same,normalized growth,"S. cerevisiae deletion strains, locus YOR080W, strain dia2, active compounds read low",0.855 (active)
same,normalized growth,"S. cerevisiae deletion strains, locus YOR083W, strain WHI5, active compounds read low",0.767 (active)
same,normalized growth,"S. cerevisiae deletion strains, locus YOR106W, strain vam3, active compounds read low",0.745 (active)
same,normalized growth,"S. cerevisiae deletion strains, locus YOR136W, strain idh2, active compounds read low",0.893 (active)
same,normalized growth,"S. cerevisiae deletion strains, locus YOR144C, strain elg1, active compounds read low",0.812 (active)
same,normalized growth,"S. cerevisiae deletion strains, locus YOR184W, strain ser1, active compounds read low",0.578 (active)
same,normalized growth,"S. cerevisiae deletion strains, locus YOR231W, strain MKK1, active compounds read low",0.644 (active)
same,normalized growth,"S. cerevisiae deletion strains, locus YOR265W, strain rbl2, active compounds read low",0.828 (active)
same,normalized growth,"S. cerevisiae deletion strains, locus YOR270C, strain vph1, active compounds read low",0.565 (active)
same,normalized growth,"S. cerevisiae deletion strains, locus YOR290C, strain snf2, active compounds read low",0.716 (active)
same,normalized growth,"S. cerevisiae deletion strains, locus YOR316C, strain cot1, active compounds read low",0.79 (active)
same,normalized growth,"S. cerevisiae deletion strains, locus YPL051W, strain arl3, active compounds read low",0.656 (active)
same,normalized growth,"S. cerevisiae deletion strains, locus YPL055C, strain LGE1, active compounds read low",0.794
same,normalized growth,"S. cerevisiae deletion strains, locus YPL078C, strain atp4, active compounds read low",0.646 (active)
same,normalized growth,"S. cerevisiae deletion strains, locus YPL106C, strain sse1, active compounds read low",0.985
same,normalized growth,"S. cerevisiae deletion strains, locus YPL240C, strain hsp82, active compounds read low",0.831 (active)
same,normalized growth,"S. cerevisiae deletion strains, locus YPL241C, strain CIN2, active compounds read low",0.852 (active)
same,normalized growth,"S. cerevisiae deletion strains, locus YPL256C, strain CLN2, active compounds read low",0.643 (active)
same,normalized growth,"S. cerevisiae deletion strains, locus YPR119W, strain clb2, active compounds read low",0.779 (active)
same,normalized growth,"S. cerevisiae deletion strains, locus YPR141C, strain kar3, active compounds read low",0.95
same,normalized growth,"S. cerevisiae deletion strains, locus YPR163C, strain tif3, active compounds read low",0.784 (active)
same,normalized growth,"S. cerevisiae deletion strains, locus YPR167C, strain met16, active compounds read low",0.805 (active)
same,normalized growth,"S. cerevisiae deletion strains, strain wtn01, active compounds read low",0.8 (active)
same,normalized growth,"S. cerevisiae strains, strain wild type, active compounds read low",0.857 (active)
